{"source": "PubChem BioAssay AID743398", "about": "(Broad Institute, 2014)", "note": "Screen size: about 300,000 compounds; about 3,600 (1.2%) were called active. This is one part of a sample in which actives are shown more often than they occur. Values without a mark were called inactive. Rule as the data show it: active = activation above about 30% (passing the limit was not always enough); inconclusive = no clear call, values can overlap the other calls.", "data": [{"assay": "Wnt/beta-catenin pathway activators, primary screen, cell-based, plate reader, single point (AID 743398);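 also: 0% = neutral control wells and 100% = positive control wells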", "conditions": "Wnt/beta-catenin reporter cell assay, activator, at 9.35 µM, active compounds read high", "values": [{"smiles": "CC(Cc1ccccc1)NCCC(c1ccccc1)c1ccccc1", "note": "(stereo not given)", "activation": "42% (active)"}, {"smiles": "COc1cc(OC)cc(C(=O)NCCN2CCC3(CC2)C(=O)NCN3c2ccccc2)c1", "activation": "3.07%"}, {"smiles": "CC(Cc1ccccc1)NC=O", "note": "(stereo not given)", "activation": "-1.03%"}, {"smiles": "CC(=O)NC(=O)NC(C)Cc1ccccc1", "note": "(stereo not given)", "activation": "-4.37%"}, {"smiles": "Brc1ccc2c(c1)CNCc1cnnn1-2", "activation": "-2.63%"}]}]}
